# Data taken from PubChem BioAssay (Tox21).
# Inconclusive results are not listed. The source made the active and inactive calls. Calls come from the whole dose curve; as a rule, active = well fitted cell-killing curve with a large enough effect in the repeat runs; inconclusive = weak or mixed curves; inactive = flat fitted curve, though single readings scatter.
# Test: qHTS assay to identify small molecule antagonists of the estrogen related receptor (ERR) signaling pathway - cell viability counter screen (AID 1224818)
# Details: ERR reporter cell line viability counter screen; series mostly up to 46.1 µM; viability change, negative = cytotoxic: at the top concentration
# Text: National Center for Advancing Translational Sciences [NCATS]
# NIH Chemical Genomics Center [NCGC]
# U.S. Environmental Protection Agency [EPA]
# National Institutes of Environmental Health Sciences [NIEHS]
# National Toxicology Program [NTP]
# U.S. Food and Drug Administration [FDA]
# Estrogen related receptors (ERRs), the first orphan nuclear receptors discovered, play an important role in the control of cellular energy metabolism. ERRs are required for high-energy production in response to the environmental challenges. ERR-alpha was also identified as an adverse marker for breast cancer progression; ERR-alpha-positive tumors have a poor prognosis. To screen and to identify environmental compounds that perturb the ERR signaling pathways could provide valuable information for potential therapeutic or preventive measures in the treatment of metabolic disease. To differentiate true ERR antagonists or agonist from cytotoxic substances, the assay is multiplexed with cell viability assay.
# Tox21 Assay Protocol Summary:
# The ERR cells were dispensed at 2,000 cells/5 ul/well in 1536-well white plates using a Multidrop dispenser. After the assay plates were incubated at a 37 C/5% CO2 incubator for 6 hours, 23 nL of compounds dissolved in DMSO, positive and negative controls or DMSO only was transferred to the assay plate by a pin tool. The plates were incubated at 37 C for 17.5 hours. 1 ul/well of CellTiter-Fluor reagent was added into the assay plates using a Flying Reagent Dispenser. After 30 min incubation at 37 C/5% CO2, the fluorescence intensity in the plates was measured using a ViewLux plate reader.
# % is set by controls: 0 for no effect and ±100 for the full control effect; potency is the fitted concentration of half-maximal effect.
Structure (SMILES),"viability change, negative = cytotoxic",Potency
CCCCC(CC)COC(=O)c1ccccc1C(=O)O (centres undefined),3.23% [at 92.2 µM] (inactive),
C[n+]1cc2c3c(ccc2c2ccc4cc5c(cc4c21)OCO5)OCO3,,2.87 µM (active)
CCCC1O[C@@H]2C[C@H]3[C@@H]4CCC5=CC(=O)C=C[C@]5(C)[C@H]4[C@@H](O)C[C@]3(C)[C@]2(C(=O)CO)O1 (some centres undefined),1.83% (inactive),
Clc1ccc2nsnc2c1NC1=NCCN1,10.3% (inactive),
COCCCC/C(=N\OCCN)c1ccc(C(F)(F)F)cc1,-2.63% (inactive),
S=c1[nH]c2ccccc2s1,-8.84% [at 92.2 µM] (inactive),
CN(C)[C@@H]1C(=O)C(C(N)=O)=C(O)[C@@]2(O)C(=O)C3=C(O)c4c(O)ccc(Cl)c4[C@@H](O)[C@H]3C[C@@H]12,14.7% (inactive),
OCc1c[nH]c2ccccc12,-3.12% [at 92.2 µM] (inactive),
N=C1N=C(N)c2cc3ccccc3cc21,,25.3 µM (active)
CC(C)C(C)(C)C(C)(C)C(C)(C)S,-0.427% [at 92.2 µM] (inactive),
O=C(c1ccc(F)cc1)C1CCN(CCn2c(=O)[nH]c3ccccc3c2=O)CC1,-2.9% (inactive),
Clc1ccccc1C(c1ccccc1)(c1ccccc1)n1ccnc1,-22.9% (inactive),
CCN(CC)CCCC(C)Nc1c2ccc(Cl)cc2nc2ccc(OC)cc12 (centres undefined),-18.4% (inactive),
CSc1ccc(C(=O)c2[nH]c(=O)[nH]c2C)cc1,-4.36% (inactive),
